Results reported in paper PMC5540273 (PLoS ONE, 2017).

Assays:
Details in all cases: concentration: 1 μM, replicates: in singlicate; n = 1
HPK1 = system: HPK1
HUNK = system: HUNK
ICK = system: ICK
IGF1R = system: IGF1R
IKK-alpha = system: T1, IKK-alpha
T1 construct: gene CHUK

IKK-beta = system: T2, IKK-beta
T2 construct: gene IKBKB

IKK-epsilon = system: T3, IKK-epsilon
T3 construct: gene IKBKE

INSRR = system: INSRR
INSR = system: INSR
IRAK1 = system: IRAK1
IRAK3 = system: IRAK3
IRAK4 = system: IRAK4
ITK = system: ITK
[1] = system: JAK1(JH1domain-catalytic)
[2] = system: JAK1(JH2domain-pseudokinase)
[3] = system: JAK2(JH1domain-catalytic)
[4] = system: JAK3(JH1domain-catalytic)
JNK1 = system: T4, JNK1
T4 construct: gene MAPK8

JNK2 = system: T5, JNK2
T5 construct: gene MAPK9

JNK3 = system: T6, JNK3
T6 construct: gene MAPK10
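Further: KINOMEscan kinase panel screen.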

| Structure (SMILES) | %Inh (HPK1) | %Inh (HUNK) | %Inh (ICK) | %Inh (IGF1R) | %Inh (IKK-alpha) | %Inh (IKK-beta) | %Inh (IKK-epsilon) | %Inh (INSRR) | %Inh (INSR) | %Inh (IRAK1) | %Inh (IRAK3) | %Inh (IRAK4) | %Inh (ITK) | %Inh [1] | %Inh [2] | %Inh [3] | %Inh [4] | %Inh (JNK1) | %Inh (JNK2) | %Inh (JNK3) |
| --- | --- | --- | --- | --- | --- | --- | --- | --- | --- | --- | --- | --- | --- | --- | --- | --- | --- | --- | --- | --- |
| Fc1ccc(-c2nn3c(OCC(F)(F)F)cccc3c2-c2ccncc2)cc1 [GW514784] | 6% | 31% | 0% | 0% | 0% | 0% | 22% | 0% | 0% | 19% | 0% | 0% | 9% | 24% | 14% | 4% | 0% | 97.6% | 99.9% | 99.9% |
| Cc1c(Cn2c(C)nn3c(=O)cc(N4CCOC(C)C4)nc23)cccc1C(F)(F)F (centres unmarked) [GSK2344444] | 9% | 0% | 0% | 7% | 12% | 18% | 5% | 3% | 17% | 0% | 0% | 13% | 7% | 2% | 0% | 19% | 38% | 0% | 8% | 2% |
| Cc1cn2c(=O)cc(N3CCOCC3)nc2n1Cc1cccc(Cl)c1Cl [GSK2334006] | 30% | 9% | 12% | 0% | 7% | 18% | 3% | 28% | 0% | 0% | 13% | 5% | 14% | 2% | 0% | 2% | 0% | 18% | 16% | 6% |
| Cc1ccc(C(=O)NCC(N)=O)cc1-n1c(C)cc(OCc2ccc(F)cc2F)c(Br)c1=O | 0% | 0% | 0% | 5% | 0% | 0% | 0% | 0% | 0% | 0% | 15% | 0% | 22% | 0% | 49% | 0% | 4% | 0% | 0% | 0% |
| COc1cc(Nc2nccc(N3CCC(NC(=O)c4cccc(NC(C)=O)c4)C3)n2)cc(OC)c1OC (centres unmarked) [GSK1379754] | 70% | 0% | 0% | 0% | 5% | 8% | 14% | 0% | 1% | 40% | 85% | 12% | 6% | 7% | 11% | 97.3% | 0% | 31% | 22% | 40% |
| Fc1ccc(-c2ncn(CCCN3CCOCC3)c2-c2ccccn2)cc1 [SB-211742] | 11% | 54% | 0% | 0% | 0% | 0% | 0% | 0% | 0% | 0% | 1% | 0% | 0% | 0% | 0% | 0% | 0% | 20% | 0% | 0% |
| CCCCCc1nc2c(N)ncnc2n1CCCCC [SKF-97255] | 4% | 26% | 0% | 0% | 0% | 0% | 0% | 0% | 0% | 0% | 0% | 0% | 0% | 0% | 35% | 33% | 0% | 0% | 0% | 0% |
| O=c1cc(N2CCOCC2)nc2n(Cc3cccc(C(F)(F)F)c3)ccn12 [GSK2297543] | 20% | 41% | 0% | 0% | 0% | 0% | 7% | 0% | 14% | 0% | 0% | 0% | 9% | 2% | 0% | 0% | 0% | 0% | 10% | 0% |
| O=C1Cc2cc(Nc3nc(NCc4cccc(S(=O)(=O)C(F)(F)F)c4)ncc3C(F)(F)F)ccc2N1 | 0% | 8% | 0% | 0% | 20% | 8% | 0% | 0% | 0% | 14% | 0% | 22% | 0% | 28% | 0% | 7% | 7% | 9% | 0% | 0% |
| Cc1cccc(Cn2ccn3c(=O)cc(N4CCOCC4)nc23)c1 [GSK2297542] | 37% | 0% | 5% | 29% | 0% | 0% | 15% | 0% | 9% | 20% | 20% | 7% | 24% | 14% | 0% | 0% | 0% | 17% | 31% | 8% |
